# Screens as filed in PubChem BioAssay.
# 12-LOX inh: blocks human arachidonate 12S-lipoxygenase | 580,000 compounds, 1.1% hits | Potency, µM (series often up to 108 µM), for inactives: top-dose activity change, negative = inhibition, hits mostly inhibitors | P18054 | purified 12hLO, xylenol orange hydroperoxide absorbance
# Target sequence (P18054 whole entry, looked up): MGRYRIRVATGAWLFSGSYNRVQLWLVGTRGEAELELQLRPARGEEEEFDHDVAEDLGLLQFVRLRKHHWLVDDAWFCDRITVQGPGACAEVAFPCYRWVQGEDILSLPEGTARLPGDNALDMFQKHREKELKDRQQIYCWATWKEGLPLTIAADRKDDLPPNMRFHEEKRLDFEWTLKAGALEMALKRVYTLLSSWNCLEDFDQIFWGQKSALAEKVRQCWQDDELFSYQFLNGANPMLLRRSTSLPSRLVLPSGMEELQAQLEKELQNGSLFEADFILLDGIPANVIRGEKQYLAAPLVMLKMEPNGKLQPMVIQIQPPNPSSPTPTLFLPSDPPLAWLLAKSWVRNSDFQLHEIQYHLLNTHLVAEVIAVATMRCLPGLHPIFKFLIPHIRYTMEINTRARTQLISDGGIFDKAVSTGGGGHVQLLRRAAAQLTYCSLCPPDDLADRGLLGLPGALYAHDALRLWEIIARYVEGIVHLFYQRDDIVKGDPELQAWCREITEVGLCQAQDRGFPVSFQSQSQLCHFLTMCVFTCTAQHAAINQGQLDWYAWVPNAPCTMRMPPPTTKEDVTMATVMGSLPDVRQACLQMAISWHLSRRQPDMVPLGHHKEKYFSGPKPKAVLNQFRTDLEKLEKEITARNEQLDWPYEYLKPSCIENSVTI
#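 Hydroperoxide product was detected by ferrous iron/xylenol orange as the 573 to 405 nm absorbance ratio. Arachidonic acid at 40 uM (final) was turned over for 30 min at room temperature by 150 nM human 12hLO, pH 7.0 Hepes buffer, after 15 min compound preincubation.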
# VDR inhibitor: inhibitors of human vitamin D receptor. 400,000 compounds, 0.93% hits. Potency, µM, for the others: max response, negative = inhibition, actives largely listed as inhibitors. VDR-SRC2-3 peptide fluorescence polarization, 2 h. AID 504847. P11473
#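 Fluorescence polarization assay of small-molecule disruption of VDR binding to coregulator peptide SRC2-3. Compounds and controls pin-transferred, then read after 2 h incubation at ambient room temperature.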
# PLK1 PBD block: blocks phosphopeptide binding to human PLK1 polo-box domain. Plk1 PBD binding of FITC phosphopeptide, fluorescence polarization. Potency, µM, for inactives: max response, negative = inhibition, hits mostly inhibitors. 360,000 compounds, 2.8% hits. AID 720504; note: series mostly up to about 57 µM; nearly all actives have a fitted effect of over 65% in size
# Sfp PPTase inh: inhibitors of Bacillus subtilis Sfp phosphopantetheinyl transferase | Q9F4F7 | Biochemical Sfp PPTase activity, qHTS | Potency, µM, for the others: largest response in the series, negative = inhibition, usual class: inhibitors | 310,000 compounds, 3.5% hits | AID 1490;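 note: the enzyme is Sfp with the accession as filed and its product quenches rhodamine fluorescence; 0% = enzyme reaction without inhibitor and -100% = no enzyme wells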
#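 Compounds were incubated with enzyme (final 15 nM) for 15 min at room temperature before substrate addition started the reaction. Fluorescence at 525 nm excitation, 598 nm emission was recorded immediately and after 30 minutes.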
# An asterisk follows results filed as active; ? = inconclusive; nt = no result given; ! = a repeat was not active; [ ] = dose if it differs, or a comment. Compounds with a hit are over-represented: about 4.2% of the library has one in this group of screens. Calls come from the whole dose curve; as a rule, active = well fitted curve in the direction sought with a large enough effect; inconclusive = small, poorly fitted or top-dose-only effect, or another doubt; inactive = no such curve, though single readings can be large; an effect the other way counts as inactive or inconclusive. Unless noted, % is set by controls: 0 for no effect and ±100 for the full control effect; potency is the fitted concentration of half-maximal effect.
SMILES,12-LOX inh,VDR inhibitor,PLK1 PBD block,Sfp PPTase inh
Cc1ccc(C2=NCN(c3ccc(C(=O)O)cc3)C(=S)N2)cc1,nt,nt,nt,-10.6%
N#Cc1c(-c2cccs2)nc(SCC(=O)c2cccs2)[nH]c1=O,10µM*,6.8%,-19.0%,9.3%
O=C(CCCn1cnc2ccccc2c1=O)Nc1ccccc1F,-26.4%,2.2%,-13.3%,-14.6%
O=S(=O)(c1ccc2c(c1)OCCO2)N1CCC(n2nnc3cc(F)ccc32)CC1,0.0%,6.9%,21.2µM*,15.4%
CCOc1ccccc1C1C(C#N)=C(N)Oc2cc(C)n(Cc3ccccn3)c(=O)c21 (stereo not given),0.0%,-8.8%,-7.3%,-12.6%
O=C(NCCNC(=O)c1ccccc1Cl)c1ccco1,-3.5%,-27.7%,?,15.2%
Cc1nn(-c2ncccn2)c2c1C(c1ccccc1OCCc1ccccc1)CC(=O)N2 (stereo not given),-28.9%,nt,nt,nt
Cc1cc2cc(C(c3nnnn3Cc3ccco3)N3CCc4ccccc43)c(=O)[nH]c2cc1C (stereo not given),?,-7.5%,-20.7%,10µM*
C[C@@H]1CN([C@@H](C)CO)C(=O)c2cc(C#CC3CCCCC3)cnc2O[C@@H]1CN(C)S(=O)(=O)c1ccc(F)cc1,39.8µM*,nt,?,nt
O=C(Nc1ccccc1)N1CCC(O)(c2cccc(C(F)(F)F)c2)CC1,14.4%,-7.9%,4.5%,13.7%
Cc1c(C(=O)NCc2ccco2)oc2ccc(Br)cc12,?,-8.2%,-6.8%,nt
NNC(=O)CN1C(c2cccc(Cl)c2)=Nc2ccc(Br)cc2C1c1ccccc1 (stereo not given),0.0%,10.3%,-13.8%,13.6%
COC(=O)c1ccc(Oc2cc(C)nc(SC)n2)cc1,0.0%,?,11.9µM*,9.6%
COc1ccc2[nH]c3c(c2c1)CCNC31CCN(C(=O)c2cnccn2)CC1,1.2%,nt,nt,nt
CC1=C(C)CC(C(=O)NCc2ccccn2)C(C(=O)O)C1 (stereo not given),?,-5.5%,1.5%,-12.6%
NC(=O)c1ccsc1NS(=O)(=O)c1ccc([N+](=O)[O-])cc1,14.1µM*,nt,nt,nt
COc1ccc(-c2nc3cc(NC(=S)NC(=O)Cc4ccccc4)ccc3o2)cc1,28.2µM*,-26.9%,-1.3%,-8.2%
O=c1c(-c2cccs2)nc2cnc(N3CCNCC3)nc2n1Cc1cccs1,?,103.7%,nt,17.8µM*
CCOC(=O)CC1(NC(=O)C2CCC(=O)N(Cc3ccccc3F)C2)CCCCC1 (stereo not given),-6.7%,?,26.7µM*,18.4%
Cc1ccc(CN(Cc2ccco2)C(=S)NCC(=O)NCc2cccnc2)cc1,-27.0%,-8.3%,?,22.4µM*
O=C(Oc1cc(-c2ccccc2)no1)c1ccc(Cl)cc1,31.6µM*,5.8%,23.8µM*,-5.1%
CC(C)C(=O)N1CCN(S(=O)(=O)c2ccc3ccccc3c2)CC1,-3.0%,-6.2%,-8.7%,14.4%
COc1cc(C)nc(Nc2nc(C)c(C(C)=O)s2)n1,0.0%,-14.3%,2.99µM*,-1.3%
c1csc(CNc2ncnc3ccc(-c4ccoc4)cc23)c1,1.2%,31.6µM*!,nt,-11.8%
CCOC(=O)C1=CN(c2ccc(F)cc2)C=C(C(=O)OCC)C1c1cccc(F)c1,-1.4%,nt,nt,nt
SMILES,12-LOX inh,VDR inhibitor,PLK1 PBD block,Sfp PPTase inh
CC(=O)c1ccc(NC(=O)COC(=O)c2ccccc2Nc2ccccc2)cc1,-9.8%,?,26.7µM*,16.9%
C(=N\c1nccs1)/c1c[nH]c2ccccc12,?,9.1%,-23.1%,44.7µM*
CC(C(=O)Nc1ccccc1-c1ccccc1)N1CCN(Cc2ccccc2)CC1 (stereo not given),?,?,16.8µM*,5.3%
Cc1ccc2[nH]c(=O)c(C(c3nnnn3Cc3ccccc3)N3CCc4ccccc43)cc2c1 (stereo not given),-24.4%,34.0%,-4.0%,20µM*
O=C(O)/C(=C\c1cn(-c2ccccc2)nc1-c1ccc(Cl)cc1)NC(=O)c1ccccc1,-9.6%,-7.2%,-15.2%,28.8%
COc1ccc(-c2nc3ccccc3s2)cc1O,?,-3.3%,23.8µM*,-7.0%
CNC(=O)c1nnsc1S(=O)(=O)c1ccc(Cl)cc1,?,10µM*,11.9µM*,7.08µM*
CCN(CC)CCNC(=O)Cc1nn(C(C)C)c(=O)c2ccccc12,5.0%,nt,nt,nt
Cc1ccc(N2C(=O)c3sc4nnc(C)c(=O)n4c3C2=O)cc1,-21.8%,1.6%,-3.7%,11.6%
Fc1ccc(C(NCCc2ccc(Cl)cc2)c2nnc(-c3ccccc3Cl)o2)cc1 (stereo not given),-1.9%,8.5%,nt,nt
COc1ccc(-c2cc(N3CCC(NC(=O)c4cc(C)cc(C)c4)C3)n[nH]2)cc1 (stereo not given),22.7%,nt,nt,nt
O=C(Nc1nccs1)c1cc(-c2ccco2)nc2ccccc12,44.7µM*,-19.1%,-22.9%,-79.3%
CCCCn1c(-c2ccsc2)nc2c1c(=O)[nH]c(=O)n2CCC,-13.2%,?,-2.6%,35.5µM*
CCOC(=O)c1c(C)[nH]c(C(=O)COC(=O)/C=C/c2cccc(OC)c2OC)c1C,4.6%,11.7%,-5.8%,16.7%
COCCn1c(=O)[nH]c2cc(C(=O)Nc3cccc(C(C)=O)c3)ccc2c1=O,-13.5%,-23.3%,-20.9%,30.1%
Cc1ccccc1NC(=O)/C(C#N)=C/c1ccc(-c2ccc(Cl)c(C(=O)O)c2)o1,-16.2%,-10.1%,-1.9%,9.9%
CC(C)(C)C(=O)NC(=S)NCc1ccccc1,39.8µM*,-2.3%,-0.6%,22.0%
COc1ccccc1C1CN(Cc2cccn2-c2ncccn2)Cc2ccccc2O1 (stereo not given),-6.2%,nt,nt,nt
O=C(O)CCN1C(=O)/C(=C\c2cccc(OCC(=O)Nc3ccc(Cl)cc3)c2)SC1=S,?,14.1µM*,26.7µM*,-4.5%
O=C(O)c1ccc(N/N=C/C2=C(N3CCOCC3)C(=C\c3ccccc3)/CC2)cc1,-55.7%,?,?,50.1µM*
Cc1c(C(=O)NC(=S)Nc2ccc(NC(=O)c3cccs3)cc2)oc2ccccc12,-3.4%,-18.8%,-5.6%,8.91µM*
CCCCn1c(SCC(=O)OCC)nc2c1c(=O)[nH]c(=O)n2C,17.8%,-3.2%,26.7µM*,-21.3%
CCOCCCn1c(=N)c(C(N)=S)cc2c(=O)n3cccc(C)c3nc21,0.0%,79.4µM*,?,-109.3%
